Shiga inhibitor: Shiga toxin inhibition; Vero cells, Shiga toxin protein synthesis inhibition reporter; hit rate 9.2% among 290,000; inhibition, % at 38.7 µM; in the data active = inhibition mostly above about 28%, no sharp cut-off; inactive = mostly below about 43%
HCV inh: HCV inhibition; Huh7.5.1 HCVcc-Cre infection, luciferase reporter, 44 h; Potency, µM (highest dose often 41.8 µM), actives largely listed as inhibitors; hit rate 3.4% among 340,000; AID 651820
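Cells seeded at 1,000/well and cultured 4 h, then compounds added followed by HCVcc-Cre virus (~0.5 moi). After 44 h further culture, luciferase substrate was added, plates held 15 min at room temperature, and luminescence read for 15 sec.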
Pf growth 48h: inhibits P. falciparum growth in the first generation, 48 h. P. falciparum luciferase growth in erythrocytes, 48 h. Potency, µM (series often up to 28.7 µM), actives largely listed as inhibitors. hit rate 5.9% among 310,000. AID 504832
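Cell-based growth assay: transgenic P. falciparum expressing firefly luciferase, cultured in red cells within RPMI 1640 containing 0.5% w/v Albumax, 24 mM bicarbonate and gentamycin. A drop in luciferase activity indicates inhibition.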
Pf growth 96h: inhibits malaria parasite growth, 96 h | P. falciparum luciferase reporter growth, 96 h | Potency, µM (top dose mostly 28.7 µM), most hits filed as inhibitors | hit rate 6.9% among 320,000 | AID 504834
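Infected RBCs, 2% Hct / 0.05% parasitemia final; luciferase-reporter P. falciparum; cpd 96 h, 37 C, 5% CO2; luciferase detection reagent; luminescence.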
HCMV inh: human cytomegalovirus inhibition; hit rate 4.5% among 410,000; HFF cells, HCMV-luciferase reporter, 72 h; active compounds read low; activity change, negative = inhibition, % at 57.5 µM; in the data active = activity change below about -60%; inconclusive = no clear call, values can overlap the other calls; inactive = above about -39%
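Screen run at 2 compound doses on HFFs infected with reporter HCMV, MOI 1 PFU/cell. Luciferase activity from cell lysates at 72 h post infection gave inhibition relative to buffer-only and Salinomycin wells.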
Cycloheximide cs: affects cycloheximide protein synthesis inhibition readout, counter-screen; cell reporter, cycloheximide protein synthesis inhibition counterscreen; max response, %; hit rate 12% among 300,000; AID 2314; in the data active = max response mostly above about 13%, no sharp cut-off; inactive = mostly below about 14%; note: read at 38.3 µM for the half of the compounds with a filed dose
Numbers stand for hits; - = inactive; ? = inconclusive; . = no result given; [ ] = dose if it differs, or a comment. This is a sample that favours compounds with a hit; in the whole collection about 21% have one here. Unless noted, calls come from the whole dose curve; as a rule, active = well fitted inhibition curve with a large enough effect; inconclusive = small, poorly fitted or top-dose-only effect, or another doubt; inactive = no such curve, though single readings can be large or run the other way.

SMILES	Shiga inhibitor	HCV inh	Pf growth 48h	Pf growth 96h	HCMV inh	Cycloheximide cs
CC(Sc1n[nH]c(N)n1)C(=O)Nc1ccc(Cl)cn1 (stereo not drawn)	-	-	-	-	-	-
CN(C)CCCNC(=O)/C(=N\O)c1ccccc1	-	-	-	.	-	-
Cc1ccc(N2C(=O)c3ccccc3NC2C(C)Cc2ccc3c(c2)OCO3)cc1 (stereo not drawn)	48	?	?	?	-	18
COC(F)(F)C(Cl)Cl	.	.	-	-	.	.
C[C@H]1[C@H](c2ccccc2)Oc2cccc(NCCc3ccccc3)c2S(=O)(=O)N1Cc1cccc(Cl)c1	.	.	.	.	-	.
COc1cccc(NC(=S)N(CCCN2CCC(C)CC2)Cc2cccs2)c1	-	?	-	-	-	-
Nc1c(C(=O)c2ccc(Br)s2)oc2ccccc12	-	-	-	-	-	23
Cc1ccc(C2(C)NC(=O)N(CC(=O)Nc3ccc(S(=O)(=O)Nc4nccs4)cc3)C2=O)cc1 (stereo not drawn)	.	-	-	-	-	.
Cc1cc(C)c(NC(=O)c2nc3ccccc3nc2N2CCCCC2)c(C)c1	.	.	.	.	-	.
COc1cc(OC)c(NC(=O)Nc2ccc3c(c2)N(C)C(=O)c2ccccc2S3)cc1Cl	.	.	.	.	-	.
COCCn1c(C)cc(C2=NNC(=NC3CC3)SC2)c1C	-	?	-	-	-96	-
C=CCN(C(=O)c1cccc(S(=O)(=O)N2CCN(C)CC2)c1)c1nc(-c2ccccc2)cs1	-	25µM	.	?	-	-
Cc1ccc(S(=O)(=O)N(C)C)cc1NC(=S)N(C)C1CCN(C)CC1	-	-	-	-	-	-
COc1ccc(C)cc1N(CC(=O)Nc1ccc2c(c1)OCCO2)S(C)(=O)=O	-	-	-	-	-	-
COCc1ccc(C(=O)N(C)CC2CCCN(CCc3ccc(OC)cc3)C2)o1 (stereo not drawn)	77	-	-	?	-	34
CCCn1nnc(NC(=O)COc2cc(C)ccc2C(C)C)n1	-	?	-	.	-	-
Cc1ccccc1NC(=O)Nc1ccc2nc(N3CCN(C)CC3)cc(C)c2c1	.	.	.	.	-	.
CC(C)c1nc(NCC2CCCO2)c(C#N)c2c1COC(C)(C)C2 (stereo not drawn)	-	-	13µM	-	-	-
Cc1cc(NS(=O)(=O)c2ccc(NC(=O)/C=C/c3ccccc3)cc2)no1	-	-	-	-	-	-
CC(C)c1ccc(NC2CCCN(C(=O)c3ccoc3)C2)cc1 (stereo not drawn)	32	?	-	-	-	-
Cc1cc(C(=O)N2CCN(S(=O)(=O)c3ccccc3F)CC2)c(C)o1	-	-	-	-	-	-
CCCn1cnc2c1c(=O)n(CCCCC(C)=O)c(=O)n2C	.	.	12µM	-	-	.
Cc1ccc(-c2ccc(CO)o2)cc1N	55	?	-	-[5.75 µM]	-	25
COc1ccc(CCNC(=O)c2ccc3c(Cl)c4c(nc3c2)CCCC4)c(OC)c1	.	.	.	.	-94	.
CCOc1ccc(C(=O)Nc2ccc(NC(=S)NC(=O)CC)cc2)cc1Cl	-	?	-	?	-	-
CCN(CC)c1ccc(NS(=O)(=O)c2cc(-c3onc(C)c3C)ccc2OC)c(C)c1	.	.	.	.	-	.
O=C(CN1C(=O)S/C(=C\C=C\c2ccccc2)C1=O)Nc1ccc(C(=O)O)cc1	-	-	-	-	-	-
CCCNC(=O)c1ccc(-n2c(-c3ccccc3)cc3c2CCCCC3)cc1	.	.	.	.	-87.1	.
Cn1cc(-c2nnc(-c3ccccc3)o2)c2ccccc21	146	-	-	-	-	59

Screens: PubChem BioAssay, National Center for Advancing Translational Sciences (NCATS)
